Potency and viability data for 7 compounds are collected here from PubChem BioAssay (NCATS).

Records with an inconclusive call do not appear. Unmarked numbers belong to inactive results. The source made the active and inactive calls. The call rests on the fitted dose curve; in most records, active means well fitted curve in the direction sought with a large enough effect; inconclusive means small, poorly fitted or top-dose-only effect, or another doubt; inactive means no such curve, though single readings can be large; an effect the other way counts as inactive or inconclusive.

A short description of assay [1]: Quantitative High-Throughput drug screen in 47 multiple myeloma cell lines against the NCATS MIPE library collection: KMS27_JCRB cell viability assay (AID 1918970). Further: nearly all actives have a fitted effect of over 30% in size. Further: potency means the concentration at half of the fitted maximal effect. The method, boiled down: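 Luminescent ATP read-out (CellTiter-Glo, 5 min at room temperature) after 48 h compound exposure of 500 KMS27_JCRB cells per well; DMSO wells define full viability and media-only wells zero.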

Assay [2] in a line: Quantitative High-Throughput drug screen in 47 multiple myeloma cell lines against the NCATS MIPE library collection: KMS12BM_JCRB cell viability assay (AID 1918971). Further: nearly all actives have a fitted effect of over 35% in size. Further: potency means the concentration at half of the fitted maximal effect. Put shortly:
(§1)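 qHTS of the MIPE 4.0 collection: 500 myeloma cells/well, 48 h drug exposure at 37C in 5% CO2, then CellTiter-Glo for 5 min at room temperature before luminescence reading.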

The nature of assay [3]: Quantitative High-Throughput drug screen in 47 multiple myeloma cell lines against the NCATS MIPE library collection: KMS12PE_JCRB cell viability assay (AID 1918972). Further: nearly all actives have a fitted effect of over 30% in size. Further: potency means the concentration at half of the fitted maximal effect.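 On viability: 100% = DMSO only wells and 0% = wells with media alone.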 Put shortly:
(§2)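 Approved and investigational drugs from MIPE 4.0 were added by pin tool to 500 cells per well. After 48 hours at 37C, ATP-based CellTiter-Glo luminescence indicated remaining viability.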

Assay [4] in a line: Quantitative High-Throughput drug screen in 47 multiple myeloma cell lines against the NCATS MIPE library collection: KMS26_JCRB cell viability assay (AID 1918975). Further: nearly all actives have a fitted effect of over 45% in size. Further: potency means the concentration at half of the fitted maximal effect. Put shortly: as §1
Assay [5] in a line: Quantitative High-Throughput drug screen in 47 multiple myeloma cell lines against the NCATS MIPE library collection: L363_DSMZ cell viability assay (AID 1918984). Further: nearly all actives have a fitted effect of over 40% in size. Further: potency means the concentration at half of the fitted maximal effect. The method, boiled down: (§3)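 MIPE 4.0 approved/investigational drugs; 500 cells/well; 48 h 37 °C humidified 5% CO2; CTG luminescence readout; DMSO = 100%, media = 0% viability.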
The nature of assay [6]: Quantitative High-Throughput drug screen in 47 multiple myeloma cell lines against the NCATS MIPE library collection: OCIMY7_PLB cell viability assay (AID 1918987). Further: potency means the concentration at half of the fitted maximal effect; nearly all actives have a fitted effect of over 65% in size. The method, boiled down: as §3
The nature of assay [7]: Quantitative High-Throughput drug screen in 47 multiple myeloma cell lines against the NCATS MIPE library collection: OCIMY5_PLB cell viability assay (AID 1918988). Further: nearly all actives have a fitted effect of over 65% in size. Further: potency means the concentration at half of the fitted maximal effect. The method, boiled down: as §3
Assay [8] in a line: Quantitative High-Throughput drug screen in 47 multiple myeloma cell lines against the NCATS MIPE library collection: OPM1_PLB cell viability assay (AID 1918989). Further: nearly all actives have a fitted effect of over 40% in size. Further: potency means the concentration at half of the fitted maximal effect. The method, boiled down:
as §3

Assay [9] in a line: Quantitative High-Throughput drug screen in 47 multiple myeloma cell lines against the NCATS MIPE library collection: KMS20_JCRB cell viability assay (AID 1918973). Further: nearly all actives have a fitted effect of over 45% in size. Further: potency means the concentration at half of the fitted maximal effect. The method, boiled down:
as §2

Assay [10] in a line: Quantitative High-Throughput drug screen in 47 multiple myeloma cell lines against the NCATS MIPE library collection: KMS21BM_JCRB cell viability assay (AID 1918974). Further: potency means the concentration at half of the fitted maximal effect. As to conditions: ATP luminescence, 48 h; viability: at 45.8 µM (top of the series) unless noted. Put shortly: as §2
A short description of assay [11]: Quantitative High-Throughput drug screen in 47 multiple myeloma cell lines against the NCATS MIPE library collection: MMM1_PLB cell viability assay (AID 1918976). Further: potency means the concentration at half of the fitted maximal effect; nearly all actives have a fitted effect of over 35% in size. Put shortly:
as §3

A short description of assay [12]: Quantitative High-Throughput drug screen in 47 multiple myeloma cell lines against the NCATS MIPE library collection: MOLP8_DSMZ cell viability assay (AID 1918977). Further: nearly all actives have a fitted effect of over 45% in size. Further: potency means the concentration at half of the fitted maximal effect. The method, boiled down: as §3
Assay [13] in a line: Quantitative High-Throughput drug screen in 47 multiple myeloma cell lines against the NCATS MIPE library collection: NCIH929_DSMZ cell viability assay (AID 1918978). Further: nearly all actives have a fitted effect of over 35% in size. Further: potency means the concentration at half of the fitted maximal effect. Put shortly:
as §3

Assay [14] can be described thus: Quantitative High-Throughput drug screen in 47 multiple myeloma cell lines against the NCATS MIPE library collection: OCIMY1_PLB cell viability assay (AID 1918979). Further: nearly all actives have a fitted effect of over 35% in size. Further: potency means the concentration at half of the fitted maximal effect.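 On viability: 100% = DMSO-only wells and 0% = cell-free media-only wells.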 The method, boiled down: as §3
Assay [15] in a line: Quantitative High-Throughput drug screen in 47 multiple myeloma cell lines against the NCATS MIPE library collection: MM1S_ATCC cell viability assay (AID 1918980). Further: nearly all actives have a fitted effect of over 45% in size. Further: potency means the concentration at half of the fitted maximal effect. The method, boiled down: as §3
Assay [16] in a line: Quantitative High-Throughput drug screen in 47 multiple myeloma cell lines against the NCATS MIPE library collection: MM1R_ATCC cell viability assay (AID 1918981). Further: nearly all actives have a fitted effect of over 35% in size. Further: potency means the concentration at half of the fitted maximal effect. The method, boiled down: as §3
The nature of assay [17]: Quantitative High-Throughput drug screen in 47 multiple myeloma cell lines against the NCATS MIPE library collection: KMS28PE_JCRB cell viability assay (AID 1918983). Further: nearly all actives have a fitted effect of over 35% in size. Further: potency means the concentration at half of the fitted maximal effect. The method, boiled down:
as §3

The nature of assay [18]: Quantitative High-Throughput drug screen in 47 multiple myeloma cell lines against the NCATS MIPE library collection: KMS34_JCRB cell viability assay (AID 1918985). Further: nearly all actives have a fitted effect of over 40% in size. Further: potency means the concentration at half of the fitted maximal effect. The method, boiled down:
as §3

A short description of assay [19]: Quantitative High-Throughput drug screen in 47 multiple myeloma cell lines against the NCATS MIPE library collection: SKMM1_PLB cell viability assay (AID 1919863). Further: nearly all actives have a fitted effect of over 35% in size. Further: potency means the concentration at half of the fitted maximal effect. The settings on record: SKMM1 myeloma viability, CellTiter-Glo ATP, 48 h; viability: stronger effect = lower value. The method, boiled down:
as §3

The nature of assay [20]: Quantitative High-Throughput drug screen in 47 multiple myeloma cell lines against the NCATS MIPE library collection: LP1_DSMZ cell viability assay (AID 1918982). Further: nearly all actives have a fitted effect of over 35% in size. Put shortly:
as §3

Regarding `Cc1ccc(Nc2nccc(N(C)c3ccc4c(C)n(C)nc4c3)n2)cc1S(N)(=O)=O`, the Potency in assay [1] was 20.9 µM (active); in assay [2], 18.7 µM (active); in [3] it was 16.6 µM (active); in [4], 23.5 µM (active); in assay [5] it was 11.8 µM (active); in assay [6], 18.7 µM (active). The Potency is 16.6 µM (active) in assay [7] and 14.8 µM (active) in assay [8].
Take `CN(C)c1ccc2nc3ccc(=[N+](C)C)cc-3sc2c1`: the Potency in [1] is 1.32 µM (active); in assay [2], 4.69 µM (active); in assay [3] it was 5.9 µM (active); in assay [9], 2.64 µM (active); in assay [10] it was 1.48 µM (active); in assay [4], 1.32 µM (active). Also, the Potency in assay [11] was 5.26 µM (active); in assay [12] it was 3.32 µM (active); in assay [13], 6.62 µM (active); in [14], 1.48 µM (active); in [15], 2.64 µM (active); in assay [16], 1.05 µM (active). Moreover, the Potency is 5.9 µM (active) in assay [17]; 3.72 µM (active) in assay [5]; 0.59 µM (active) in assay [18]; 2.35 µM (active) in assay [6]; 0.526 µM (active) in assay [7]; 3.72 µM (active) in assay [8]. Besides, in assay [19], the Potency was 1.66 µM (active).
With `CCCCCCCCOc1ccccc1C(=O)Nc1ccc(C(=O)OCC[N+](C)(CC)CC)cc1`, the Potency in assay [1] is 6.62 µM (active); in assay [2] it was 18.7 µM (active); in assay [3], 4.69 µM (active); in assay [9] it was 16.6 µM (active); in assay [4], 16.6 µM (active); in [11], 16.6 µM (active). The Potency was 20.9 µM (active) in assay [12]; 20.9 µM (active) in [13]; 4.69 µM (active) in assay [5]; 23.5 µM (active) in [18]; 20.9 µM (active) in assay [7]; 18.7 µM (active) in assay [8].
Take `Nc1nc(Cl)nc2c1ncn2[C@H]1C[C@H](O)[C@@H](CO)O1`: the Potency in [1] was 0.296 µM (active); in assay [2] it was 0.0833 µM (active); in [3], 0.0372 µM (active); in assay [9], 1.48 µM (active); in assay [10], 0.0935 µM (active); in [11] it was 4.69 µM (active). The Potency in assay [12] was 0.0833 µM (active); in assay [13] it was 0.59 µM (active); in assay [15], 0.59 µM (active); in assay [16] it was 0.264 µM (active); in assay [6], 0.001 µM (active); in assay [8] it was 18.7 µM (active). In addition, the Potency result in assay [20] was “inactive”.
The viability is a read-out of living cells in per cent, often relative to untreated cells. With `O=C(CS(=O)Cc1ccco1)NCC=CCOc1cc(CN2CCCCC2)ccn1` (stereo not given), the Potency result in assay [1], in [2], in [3], in [9], in assay [16] and in [17] was “inactive” throughout. Besides, the Potency result in assay [5] and in [18] was “inactive” in each case. Also, the viability in [19] was 134%.
On to `C[Se]CCC(N)C(=O)O` (stereo not given), for which the Potency result in assay [1], in assay [2], in assay [3], in assay [12], in [13] and in assay [14] was “inactive” each time. The Potency entry in [15], in assay [20], in assay [17], in assay [5] and in assay [8] was “inactive” in each case. The viability in assay [10] was 325% [at 92.2 µM] (active). In [11], the Potency was 0.855 µM (active).
As to `CC1=C(C(=O)O)N2C(=O)[C@@H](NC(=O)[C@H](N)C3=CCC=CC3)[C@H]2SC1`, the Potency entry in [1], in assay [2], in assay [3], in assay [4], in assay [12] and in [14] was “inactive” each time. Also, the Potency entry in [16], in assay [18], in [7] and in [8] was “inactive” in each case. Moreover, the viability in assay [19] is 126%.
